In all, about 68,000 compounds went through this assay and about 2,700 (4%) showed an effect of 50% or more. Shown is part of a subset that was picked to be rich in strong results.
These molecules were tested on Plasmodium berghei (assay: Screen against P. berghei liver stage (PbLuc), transformed with Luciferase, at 2uM). Settings: tested at 2 uM.
Assay type: functional, HepG2
N#Cc1ccc(N2CCN(c3cnccn3)CC2)c(C(F)(F)F)c1 was tested, and the INHIBITION was -22.24%.
c1cc(CCNc2ccc(CC3CCNC3)cn2)ccn1 (stereo not given) was tested, and the INHIBITION was -6.19%.
With CC(OCC1CC1)C(=O)N1CCCN(c2nc3ccccc3[nH]2)CC1 (stereo not given) the INHIBITION was -38.2%.
CCCC1COCCN1Cc1ccc(S(=O)(=O)NC)cc1 (stereo not given) gave an INHIBITION of 30.96%.
For Cc1cnc(C2(C)CCN(Cc3cscn3)CC2)s1, the INHIBITION was 50.32%.
Molecule CN(C)c1nccc(C2CCCN(C(=O)CO)C2)n1 (stereo not given) has an INHIBITION of 1.13%.
O=C1NCCCc2c1oc1ccc(O)c(CN3CCOCC3)c21 gave an INHIBITION of 10.49%.
Molecule CC(C)C(=O)NCc1cccc(N2CCCCC2=O)c1 has an INHIBITION of -8.7%.
Work on Cc1ncsc1C(=O)NC1CCN(CCC(N)=O)CC1 yielded an INHIBITION of -7.02%.
COc1ccc2c(c1)CCN2Cc1nc2c(cnn2C)c(=O)[nH]1 was tested, and the INHIBITION was 52.17%.
Molecule O=C(c1cscn1)N1C[C@@H]2C[C@@H](c3nnc(C4CC4)o3)O[C@@H]2C1 has an INHIBITION of -4.1%.
Work on O=C(NC1CC1)[C@@H]1CCO[C@@H]2CCN(CCc3ccccc3)C[C@@H]21 yielded an INHIBITION of 8.88%.
Cn1ccnc(Sc2ccc(O)cc2)c1=O showed an INHIBITION of -31.15%.
CC(C)c1nc(CN(C)C(=O)c2ccc(CN3CCCCC3)cc2)cs1 showed an INHIBITION of 0.31%.
Molecule Cc1nc(N2C[C@H]3CNC[C@H]3C2)c2sccc2n1 has an INHIBITION of 50.98%.
O=C1COC2(CCN(Cc3cccs3)CC2)CN1c1ccccc1 showed an INHIBITION of -10.6%.
Work on N#Cc1c(F)cccc1NCCCOCC1CCOC1 (stereo not given) yielded an INHIBITION of -39.57%.
Molecule CCS(=O)(=O)NCc1nc(C)cc(N2CCCC2)n1 has an INHIBITION of 53.61%.
COc1cc(OC)c(CNC(=O)NCC(=O)N2CCCC2)c(OC)c1 was tested, and the INHIBITION was -19.51%.
Molecule CCOC(=O)Cn1c(=O)nc(N)c2c(-c3ccc(OC)cc3)csc21 has an INHIBITION of 69.62%.
Molecule CCCNC(=O)CN1CCOC(CC)C1 (stereo not given) has an INHIBITION of 60.52%.
With CC(C)C(CCO)NC(=O)Nc1ccc(-c2csnn2)cc1 (stereo not given) the INHIBITION was 12.78%.
In the case of Cc1nnc2n1CCN(CCOc1ccccc1)C2, the INHIBITION is reported as -55.52%.
Cc1cc(C)n(CC2CCCN2C(=O)c2cccc3c2OCO3)n1 (stereo not given) gave an INHIBITION of -72.55%.
For CCc1ncc(C(=O)N2CCCC2Cn2cccn2)s1 (stereo not given), the INHIBITION was 17.31%.
In the case of COCC(=O)N1CCN(C(=O)CCc2ccsc2)CC1, the INHIBITION is reported as 67.28%.
With COc1cccc(-c2noc(C3CCN(Cc4ccccc4C)C3)n2)c1 (stereo not given) the INHIBITION was 3.97%.
Molecule O=C(Cc1ccco1)N1C[C@H]2CCC[C@@]2(COc2cccnc2)C1 has an INHIBITION of -75.76%.
Cc1nc(C)n(C2CCCN(C(=O)c3cscn3)C2)n1 (stereo not given) gave an INHIBITION of -13.94%.
CC(NC(=O)CSCC(N)=O)c1ccc(Oc2ccccc2)cc1 (stereo not given) showed an INHIBITION of 29.97%.
Molecule Cc1ccc(OCC2CCCN(C(=O)Cn3ccccc3=O)C2)cc1 (stereo not given) has an INHIBITION of 45.14%.
With COCC(=O)N1CCn2c(COc3cccnc3)cnc2C1C (stereo not given) the INHIBITION was -28.81%.
CCCc1nc(CNCC2CCCN2c2cccnn2)no1 (stereo not given) showed an INHIBITION of 19.76%.
CN(C(=O)Cc1ccc(NC(=O)NC2CCC2)cc1)c1ccccc1 gave an INHIBITION of 43.21%.
CSC1(CNC(=O)NC(C)c2ccc(F)cc2)CCOCC1 (stereo not given) showed an INHIBITION of 51.43%.

— ChEMBL document CHEMBL4513216, “Probing the Open Global Health Chemical Diversity Library for Multistage-Active Starting Points for Next-Generation Antimalarials” (ACS Infect Dis, 2020)
